Screening data as filed in PubChem.
The sample as a whole holds a higher share of hits than the screen did.
Pf Dd2 growth = inhibitors of Plasmodium falciparum Dd2 growth. P. falciparum Dd2 growth, SYBR Green, 72 h. Potency, µM (highest dose often 28.9 µM), inactives show top-dose activity, negative = inhibition, usual class: inhibitors. actives 4.3% (n = 120,000). AID 1347417; active means well fitted inhibition curve with a large enough effect;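 further: plate controls were DMSO vehicle for no effect and reference drug for full effect; nearly all actives have a fitted effect of over 65% in size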
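Infected erythrocytes (Dd2, 0.3% parasitemia, 2.5% hematocrit final) are added to compound in RPMI-1640/Albumax II medium, grown 72 h at 37C in low oxygen, then lysed with saponin/Triton-X containing SYBR Green and read by fluorescence.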
* = called active by the depositor; i = inactive; [ ] = dose if it differs, or a comment. Potency means the concentration at half of the fitted maximal effect.

SMILES	Pf Dd2 growth
Cc1noc(C)c1C(=O)N1CCC(c2nnc(CN(C)C)n2C)CC1	-9%
CC(C)Oc1cccc(-c2n[nH]c3c2CC(=O)N(CCOc2ccccc2)C3)c1	8.9µM*
CCCNC(=O)C1COC2(CCC(C)CC2)N1C(=O)c1ccccc1Cl (stereo not given)	-19%
CC[C@H]1CN(S(=O)(=O)c2c(C)noc2C)CC[C@H]1CC(=O)N(C)CC#N	-24%[44.1 µM]
Cn1cnc(S(=O)(=O)N2CCCC(Cn3c(C4CC4)nc4cccnc43)C2)c1 (stereo not given)	8%
O=C(c1ccc(N2CCCC(CO)C2)nc1)N1CCC(N2CCOCC2)CC1 (stereo not given)	-4%
CCS(=O)(=O)c1ccccc1C(=O)N(Cc1cccnc1)c1nc2cc(C)c(C)cc2s1	-1%
COc1ccc(-c2nc3c(c(=O)[nH]2)CCN(C(=O)c2cc(Cl)ccc2OC)C3)cc1	10µM*
Cc1ncc(C(=O)N2CCC3(CC2)Nc2ccccc2NC3=O)c(=O)[nH]1	-1%
O=C(NCc1ccncc1)C1CN(C(=O)COc2ccc(Cl)cc2)CC12CCOCC2 (stereo not given)	-7%
COc1cccc(CNC(=O)C2CCCCC(=O)N2)c1OC (stereo not given)	i
Cc1noc(C)c1C(=O)N[C@H]1CO[C@H]2[C@@H]1OC[C@H]2OCc1ccccc1	10%[44.1 µM]
O=C(Cn1cccc1-c1nc(-c2ccccc2)no1)NCc1ccc(F)cc1Cl	i
O=C(CCc1ccccc1)N1CCC2(CC1)N=C(c1cccc(Br)c1)NO2	-20%
O=C(Cn1ncc2c3ccccc3n(Cc3ccc(F)cc3)c2c1=O)NCCCN1CCCCC1	5µM*
Cc1c(Cl)cccc1NC(c1ccc(F)cc1)c1nnc(-c2ccccc2)o1 (stereo not given)	i
COc1ccc2c(c1)CN(C1COC1)CC[C@H]1COC(=O)N21	42%[44.1 µM]
CCOC(=O)N1CCc2c(sc(NCc3cc(OC)ccc3OC)c2C(=O)Nc2cc(OC)ccc2OC)C1	11µM*
Cc1cc(C)cc(-c2ccccc2CN)c1	13µM*
CN(CCn1ccnc1)C(C(=O)O)c1cnn(Cc2ccccc2)c1 (stereo not given)	-6%
COc1ccccc1C1C=C(c2ccc(Cl)cc2)Nc2nc(-c3ccc(Cl)cc3)nn21 (stereo not given)	2.8µM*
O=C(NCCc1ccccc1F)C1CN(c2cccc(Cl)c2)C(=O)N1 (stereo not given)	-15%
COc1ncccc1-c1nc(-c2c(C)noc2C)cc2c1cc(C)n2C	i
O=C(c1n[nH]c(=O)c2ccccc12)N1CCCC1c1nc(CCOCC2CC2)no1 (stereo not given)	-18%
CCN1C(=O)CN(C(=O)c2ccoc2)CC12CCOCC2	i
SMILES	Pf Dd2 growth
CNC(=O)C1CCC(Cn2c(=O)c3sccc3n(CC(=O)N3CCC(C)CC3)c2=O)CC1 (stereo not given)	8%
COCC1CN(C2CCC2)CC12CCN(C(=O)COc1cccc(C)c1)CC2 (stereo not given)	5µM*
CC(=O)Nc1cc(-c2cc(C(=O)NCc3cccnc3)c3c(c2)N(C)CCO3)ccn1	-17%[44.1 µM]
CC(C)CC(=O)N1CCC2(CC1)C(=O)N(C)c1ccccc12	42%
O=C(O)CCNc1c(-c2ccc(F)cc2)nc2cnccn12	-7%
O=C(c1cccc(O)c1)N1CCC(CO)(CN2CCCC2)CC1	-1%
C[C@@H]1C(=O)O[C@H]2[C@H]1CC[C@@]1(C)Cc3sc(NC(=O)Nc4ccc(Oc5ccccc5)cc4)nc3[C@@H](C)[C@H]21	11µM*
Cn1cc(S(=O)(=O)N2CCCCC2)cc1C(=O)Nc1ccc(OC(F)(F)F)cc1	11µM*
O=C1c2[nH]nc(-c3ccccc3O)c2C(c2cccc(O)c2)N1Cc1ccncc1 (stereo not given)	12%
O=C(c1cccc(Cl)c1)N1CCC(c2nc3c(nnn3Cc3ccc(F)cc3F)c(=O)[nH]2)CC1	2µM*
COCCN(Cc1nccs1)Cc1cn[nH]c1-c1ccc(F)cc1	-5%
O=C(O)CCn1ncc2cc(OC3CCN(C(=O)c4cc(F)ccc4Cl)CC3)ccc21	-10%
Cc1cccc(S(=O)(=O)c2cn(Cc3ccccc3)c3cc(N4CCC(C)CC4)c(F)cc3c2=O)c1	10µM*
O=C(C1CC1)N1CCc2nc(-c3ccccc3)nc(-c3ccc(Cl)cc3)c2C1	i
COc1ccc(CNC(=O)CSc2ncc3c(n2)-c2cc(Cl)ccc2N(Cc2ccccc2)S3(=O)=O)cc1	-29%
COc1ccc(CN2CCN(c3ncnc4sc5c(c34)CCCC5)CC2)cc1F	-25%
O=C(c1ccc(Cl)cc1)N(CC1CCOC1)C1CC1 (stereo not given)	i[5.79 µM]
CCc1ccc(Oc2c(C(F)(F)F)oc3c(CN4CCC(C)CC4)c(O)ccc3c2=O)cc1	0.32µM*
CC(=O)Nc1ccc2c(c1)S(=O)(=O)N=C(CC(C)C)N2CC(C)C	4µM*
CCNCc1ccc(-c2ccc(F)cc2)o1	i
COc1ccc(Nc2c(-c3ccc(N4CCOCC4)cc3)nc3ncccn23)cc1OC	-19%
c1coc(-c2nc(CNC3CCC4(CCNCC4)CC3)no2)c1	11µM*
Cc1ccc(S(=O)(=O)c2cn(C)c3cc(N4CCCCC4)c(F)cc3c2=O)cc1	-27%
O=C(NC1CC(c2cc(=O)[nH]cn2)C1)c1ncc(F)cc1F (stereo not given)	-14%
CCc1noc([C@@H]2CC(F)(F)CN2C(=O)c2ccncc2F)n1	24%
SMILES	Pf Dd2 growth
CCO[C@H]1CN(C(=O)c2ccc(OC)c(N3CCOCC3)c2)C[C@@H]1O	-14%
CCC(Sc1nc2c(sc3ccccc32)c(=O)n1CCc1ccc(OC)c(OC)c1)C(=O)N(CC)CC (stereo not given)	4µM*
CCOc1ccccc1C1C(C(N)=O)=C(C)Nc2nc(-c3ccccc3Cl)nn21 (stereo not given)	-8%
COc1cc(Cl)ccc1C(=O)NC1CCN(c2cc(-c3ccc(F)cc3)[nH]n2)CC1	i
COc1ccc(-c2nc3cc(C)ccn3c2NC(=O)c2ccc(C)c(C)c2)cc1	-7%
CC(=O)NC[C@H]1CCN(S(=O)(=O)c2ccc(C#N)cc2)C[C@H]1N(C)C	-3%
CN(C)c1cc(N2CCCC(NC(=O)c3ccccn3)C2)ncn1 (stereo not given)	47%[5.79 µM]
Cc1[nH]cnc1C(=O)N1CCC2(CC1)CC(C(=O)O)N(C(=O)C1CC1)C2 (stereo not given)	13%
Cn1nnnc1C1CCCN(C(=O)Cc2ccccc2)C1 (stereo not given)	-19%
O=C(NC1CCc2n[nH]c(=O)n2CC1)c1ccsc1 (stereo not given)	41%
CCC(CC)C(=O)N1CCC2(CC1)CC(N(Cc1ccc(F)cc1)C1CC1)CCO2 (stereo not given)	-13%
COc1ccc2[nH]cc(CCNC(=O)C3CCCN(C(C)=O)C3)c2c1 (stereo not given)	-9%
CCC(=O)Nc1cccc(C2OC(=O)N(Cc3ccc(C)cc3)C2C(=O)NCC2CC2)c1 (stereo not given)	i
Cc1noc(C)c1[S+](=O)([O-])N1CCC2(CC1)CC(=O)c1ccc(Cl)cc1O2	-10%
O=C(CCc1nc2ccccc2s1)N1CCC(Cc2noc(-c3ccc(F)cc3)n2)C1 (stereo not given)	-19%
CCN(CC)CCNC(=O)Nc1ccc2c(c1)N(Cc1ccccc1)C(=O)c1ccccc1S2	4µM*
N#Cc1ccc(S(=O)(=O)N2CCC3(CC2)CC2C(=O)NCCN2C3)cc1 (stereo not given)	8%
O=C(Nc1ccccc1)N[C@H]1C[C@H]2C(=O)NC[C@@H](CCC(=O)N3CCCCC3)N2C1	i
